SENP6 block: inhibitors of human SENP6 protease | Q9GZR1 | Recombinant SENP6 catalytic domain, aminoluciferin luminescence | inhibition, % at 10 µM | 330,000 tested, 1.8% active;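 active = inhibition above about 50% at the single tested dose, limit read from the data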;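 note: plate controls were DMSO wells with enzyme for no effect and DMSO wells lacking enzyme for full effect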
SENP8 block-1: inhibitors of human SENP8 protease; inhibition, % at 20 µM; recombinant SENP8, Nedd8 substrate fluorescence; Q96LD8; AID 602440; 360,000 tested, 0.64% active; in the data active = inhibition mostly above about 40%, no sharp cut-off; inactive = mostly below about 27%
EBI2 block: EBI2 (human) antagonism; P32249; EBI2 beta-arrestin recruitment, luminescence, 7a,25-OHC stimulated; inhibition, % at 5 µM; 360,000 tested, 0.81% active; in the data active = inhibition above about 38%;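 note: enzyme fragment complementation signal reports receptor beta-arrestin coupling in cells; 0% = agonist plus DMSO wells and 100% = wells without agonist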
Target sequence (P32249 whole entry, looked up, the tested form may be a part): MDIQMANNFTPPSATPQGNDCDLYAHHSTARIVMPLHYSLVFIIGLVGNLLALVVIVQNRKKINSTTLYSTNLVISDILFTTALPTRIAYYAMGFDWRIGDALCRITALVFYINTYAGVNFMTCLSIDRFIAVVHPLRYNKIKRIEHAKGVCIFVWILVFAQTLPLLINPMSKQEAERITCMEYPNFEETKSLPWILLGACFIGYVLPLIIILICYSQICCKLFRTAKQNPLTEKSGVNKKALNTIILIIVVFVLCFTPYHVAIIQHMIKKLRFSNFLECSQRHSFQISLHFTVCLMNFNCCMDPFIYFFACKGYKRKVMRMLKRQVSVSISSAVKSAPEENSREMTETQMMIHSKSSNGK
AHR activator: activators of human aryl hydrocarbon receptor; P35869; AHR-responsive luciferase reporter cells, luminescence; activation, % at 5 µM; 320,000 tested, 2.5% active; in the data active = activation above about 47%;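 note: 0% = vehicle wells and 100% = reference agonist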
SENP7 block: blocks the human protease SENP7. Q9BQF6. recombinant SENP7, Z-RLRGG-aminoluciferin luminescence, 40 min. inhibition, % at 5 µM. 330,000 tested, 1.5% active;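 active = inhibition above about 50% at the single test dose, limit read from the data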;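 note: plate controls were DMSO with enzyme for no effect and no enzyme buffer wells for full effect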
SENP8 block-2: inhibitors of human SENP8 protease; purified SENP8, Z-RLRGG-aminoluciferin cleavage, luminescence; inhibition, % at 10 µM; 330,000 tested, 1.2% active; AID 2540; Q96LD8; in the data active = inhibition above about 50%
AHR act confirm: confirmation of human aryl hydrocarbon receptor activators. 2,300 tested, 87% active. shares compounds with AHR activator. AID 2845. human cells, AHR-responsive luciferase reporter, luminescence. activation, % at 9 µM; in the data active = activation above about 49%;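 note: HepG2 hepatoma cells carrying a DRE-driven firefly luciferase reporter; 0% = vehicle wells and 100% = reference agonist wells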
PXR act counter: activates human PXR in AHR activator counter-screen | cell-based PXR reporter, luciferase luminescence | activation, % at 11.6 µM | 2,300 tested, 88% active | shares compounds with AHR activator | AID 434939; in the data active = activation above about 11%;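 note: human hepatoma DPX-2 cells expressing full-length human PXR; 0% = DMSO and 100% = reference agonist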
Starred values were filed as active, the others as inactive; i = inactive; nt = no result given. Hits are enriched below; roughly 5% of the tested compounds scored in any of these assays.

SMILES	SENP6 block	SENP8 block-1	EBI2 block	AHR activator	SENP7 block	SENP8 block-2	AHR act confirm	PXR act counter
COc1cc(Cl)c(C)cc1NC(=O)c1ccccc1NC(=O)CN1CCOCC1	-1.8	-4.0	26.0	101.3*	-5.7	-3.0	103.3*	91.7*
Cn1c(SCC(=O)NCCc2ccccc2)nc2c([nH]c3ccccc32)c1=O	-3.4	-25.8	16.4	118.2*	-11.3	-11.3	91.1*	114.7*
Cc1cc(C(=O)Nc2ccc3c(c2)OCCO3)co1	34.0	12.7	-5.5	11.2	2.1	15.4	nt	nt
Cn1c(SCC(=O)NCc2ccc(F)cc2)nc2c([nH]c3ccccc32)c1=O	-20.5	nt	nt	126.3*	20.7	-11.1	96.9*	90.5*
Cc1c(C(=O)NCc2ccccn2)oc2c(Cl)cccc12	-10.9	5.3	-4.2	87.3*	3.0	-8.4	132.1*	50.1*
O=C(Nc1ccccc1Cl)c1cc(C2CCCCN2C(=O)c2ccccc2)on1 (stereo unspecified)	nt	10.1	2.0	nt	nt	nt	nt	nt
CC1(C(=O)NC2CCCCCC2)CCN1C(=O)C1(c2ccccc2)CC1 (stereo unspecified)	nt	17.8	6.2	nt	nt	nt	nt	nt
Cc1ccc(OCC(=O)N(C)CC(=O)N(CC(C)C)c2c(N)n(CC(C)C)c(=O)[nH]c2=O)c(C)c1	19.2	32.5	-4.8	-3.9	-5.7	4.5	nt	nt
O=C(CC1SC(N2CCCCC2)=NC1=O)Nc1cccc(C(=O)N2CCCC(C(F)(F)F)C2)c1 (stereo unspecified)	nt	17.9	-7.1	nt	nt	nt	nt	nt
COC(=O)c1c(N)n(CCCN2CCOCC2)c2nc3ccccc3nc12	6.8	-321.9	4.1	4.7	7.2	2.2	nt	nt
CC1CCC(N2CCNCC2)CC1 (stereo unspecified)	-7.9	8.1	7.6	-1.2	-1.4	-8.6	nt	nt
Cc1cc2nn(-c3ccc(F)cc3)nc2cc1N	76.1*	-335.3	17.2	109.5*	5.8	70.5*	122.5*	25.3*
Cc1sc(NC(=O)c2cccs2)nc1-c1ccccc1	-31.8	-31.4	13.5	28.7	-6.6	-16.3	nt	nt
Cc1cc(-c2ccc(N3CCOCC3)cc2)nc2ccccc12	7.6	-412.6	13.2	nt	7.6	-5.5	nt	51.7*
COc1ccc(/C=C/C(=O)c2oc3ccc(F)cc3c2C)cc1	-18.2	-123.7	24.1	81.3*	-6.7	-25.1	130.2*	74.7*
COc1cc(OC)c(OC)cc1C#N	-4.0	1.8	-1.1	1.6	12.8	-11.1	nt	nt
COc1ccc(C(=O)/C=C/Nc2ccccn2)c(OC)c1	2.7	-331.9	-1.8	-5.0	13.7	-1.4	nt	nt
O=C(Nc1ccc2c(c1)OCO2)c1ccc(Br)c(S(=O)(=O)N2CCCC2)c1	-12.7	17.2	0.4	87.1*	-8.8	-11.3	46.8	154.0*
OC(c1cccc(Cl)c1)c1ncc(-c2ccc(Oc3ccccc3)cc2)[nH]1 (stereo unspecified)	nt	-0.2	9.3	nt	nt	nt	nt	nt
O=c1[nH]c2ccccc2nc1-c1ccccc1	2.6	-467.9	0.0	101.3*	-0.7	-2.6	84.0*	11.1*
COc1ccc2sc(-c3ccc(N(C)C)cc3)c(C#CCCO)c2c1	-7.7	-484.6	-12.6	108.8*	8.2	-7.3	129.1*	19.1*
Cc1csc(SCC(=O)Nc2ccc(Cl)cn2)n1	-3.9	-26.9	-16.1	98.2*	5.2	-5.4	98.4*	nt
Cn1c(-c2ccsc2)c(-c2cccs2)c2cc(-c3cccc4[nH]ccc34)ccc21	5.9	i	1.7	111.8*	0.3	-0.5	101.3*	79.0*
Cn1c(=O)n(CCc2ccccc2)c(=O)c2c1nc1n2CCCN1Cc1ccccc1	-12.3	16.5	35.4	119.1*	2.5	-4.4	82.6*	149.5*
CCCC(=O)Nc1nc2ccc(NC(=O)c3ccc(Br)o3)cc2s1	-17.0	9.4	2.2	44.5	8.0	-3.6	nt	nt
CC(OC(=O)CCCNC(=O)c1ccc(Cl)cc1)C(=O)N(C)Cc1ccccc1 (stereo unspecified)	-4.8	1.7	11.5	-2.6	1.4	8.4	nt	nt
Cc1cc(N2CCN(c3ccccc3)CC2)nc2ccccc12	10.2	-338.7	14.0	124.9*	1.8	2.9	106.0*	19.6*
